Measured values from the OligoGym collection.

biological target: CLN5; assay: pooled miR-30 sensor sort-seq; sequence = guide strand; conditions: shRNA
Also: reference of the scale not given here.

| Sequence | sensor-assay potency score (higher = more potent) |
| --- | --- |
| TCTATGTTCTTGAACTCTGCTC | 0.0222 |
| TTCTTGTATAGTTGGTTTCTAT | -0.695 |
| TTATAAAACAAATAGAACTGTT | -0.281 |
| TATAAAACAAATAGAACTGTTT | -0.137 |
| ATGTTCTTGAACTCTGCTCCAA | -1.05 |
| TTTCTATGTTCTTGAACTCTGC | -0.7 |
| TAGGTAAAAACCAATATTCAAA | -1.15 |
| TTTCCTTCCAGTGAACATCATC | -0.843 |
| TTCATTGTCCTGTTTCACCCAC | 0.245 |
| TTGACAATAAGGATCAGGTTTT | -0.121 |
| TTGCCAGTTAATGTACTTCTGA | -0.714 |
| TATAGTTGCTACTTGAACTAAT | -0.263 |
| TAATATGCAGCAATTCTGCTGA | 0.18 |

biological target: CLRN3; assay: as above; conditions: shRNA

| Sequence | sensor-assay potency score (higher = more potent) |
| --- | --- |
| TTTGAATACCACACAGACCAGC | -1.01 |
| TAAAACTGCAAACTTTTTCTTT | -0.472 |
| TCTAACAGCAATCGTACTGGTG | -0.061 |
| TAAAGCATTTGGAACAACTCTT | 0.169 |
| TTACCATGCTGAATTGTCCAGA | -0.037 |
| TTGAAGCAGAGTCTCTAACAGC | -0.854 |
| TAAGTGATGAAAATGCTCCCAT | 0.574 |
| TTGTCCAGAGAAGCTAACCAGT | -1.23 |
| TCTCTAACAGCAATCGTACTGG | -0.178 |
| TATATTTAGAAGAATGACGAGC | -0.483 |
| ATTTGGAACAACTCTTCGGAGA | -1.11 |
| TTCAGTATCTCTAAAACTGCAA | -0.132 |

biological target: CMAS; assay: as above; conditions: shRNA

| Sequence | sensor-assay potency score (higher = more potent) |
| --- | --- |
| TTCTTTAATAAACTTATCCCAA | -0.589 |
| TTTCACTCCATCGAAACTGATG | -0.871 |
| TAGAGCTGTCTTTTGAAACTTC | 0.56 |
| TTCGATGAACTTGTGCACCAAA | -0.973 |
| TACAACTGCTAGCTTGTCTGAT | -0.274 |
| TTCATCTACAACTGCTAGCTTG | -0.562 |
| TAGTGAGGTAGAGCTGTCTTTT | -0.742 |
| TTTAGCTGGATTTAAATTCAGA | -0.846 |
| TATATATATATCACAAACCAAA | -1.7 |
| TACATTTGCAAATGTATCCAAC | -0.636 |
| TTTGAAACTTCAGAACTTCTTC | 0.8 |
| TCATCTACAACTGCTAGCTTGT | -0.405 |

biological target: CMIP; assay: as above; conditions: shRNA

| Sequence | sensor-assay potency score (higher = more potent) |
| --- | --- |
| TTGCTGAGAAAGGTCCGCGGGT | -0.793 |
| TTGTATTCCAGCATCAAGCACA | -0.524 |
| TAAACTGCAGAGACTCTTCATG | 0.214 |
